Where “and” joins values, the source holds several entries; their conditions need not be identical. Identical values can stand only once. About 18,000 (4.4%) of roughly 410,000 compounds were called active. Not shown: some 7% with an inconclusive outcome. Cut-off read from the data, not from the text of the source: active = activity change below about -60%; inconclusive = no clear call, values can overlap the other calls; inactive = above about -39%. This excerpt belongs to a sample that is enriched for actives.
Test: qHTS Assay for inhibitors of the human cytomegalovirus (HCMV)
Details: HFF cells, HCMV-luciferase reporter, 72 h; at 57.5 µM; stronger effect = lower value
In short: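 Cell-based, HFFs, 1000 cells/well, 16 h 37C; cpds in DMSO + HCMV-luc, MOI 1 PFU/cell; 72 h 37C; OneGlo luminescence after 5 min RT; norm. to buffer vs Salinomycin 10uM.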
% is set by controls: 0 for no effect and ±100 for the full control effect.

SMILES	activity change, negative = inhibition
Cc1ccc(S(=O)(=O)NCCC(=O)OCC(=O)N(C)c2ccccc2)cc1	2.56% (inactive)
COc1ccc(-c2nnc(SCC(=O)Nc3ccccc3C)o2)cc1OC	45.3% (inactive)
CCOc1ccccc1N(CC)C(=O)c1cc2ccc3cccnc3c2[nH]1	36.8% (inactive)
Cc1cc(S(=O)(=O)N2CCOCC2)ccc1OCC(=O)N1CCOCC1	-17.6% (inactive)
CC(=O)Nc1ccc(NC(=O)C(C)OC(=O)c2ccccc2C(=O)c2ccc(Cl)c([N+](=O)[O-])c2)cc1 (centres undefined)	-83.7% (active)
CC12CCC(C(=O)N(NC(=O)c3ccccc3O)C1=O)C2(C)C (centres undefined)	-81.2% (active)
COc1ccc(CN2CCc3nc(Nc4ccccc4)ncc3C2)c(OC)c1OC	-16.7% (inactive)
CC1CCN(C(=O)c2cccc(S(=O)(=O)N3CCCc4ccccc43)c2)CC1	-31.3% (inactive)
CC(=O)N1c2ccc(S(=O)(=O)N3CCCC(C(=O)Nc4cccc(Cl)c4)C3)cc2CC1C (centres undefined)	-62.5% (active)
O=C(Cc1ccccc1)N1CCN(C2CCCCCC2)CC1	31.1% (inactive)
O=S1(=O)c2c(cccc2N2CCCC2)O[C@H](COCc2ccccc2)CN1C1CC1	-34% (inactive)
O=C(/C=C/c1ccccc1)Nc1cc(-c2nc3cc(Cl)ccc3o2)ccc1Cl	88.6% (inactive)
CCCS(=O)(=O)NC(=O)C1(C)CCCN(C(=O)c2cc(C)on2)C1 (centres undefined)	32.5% (inactive)
COc1ccc(-c2csc(Nc3ccc(O)cc3)n2)cc1	-72.3% (active)
CC(C)NC(=O)c1ccccc1S(=O)c1ccccc1C#N (centres undefined)	-72.2% (active)
CCC1CN(S(=O)(=O)c2cc(-c3cc(C)no3)ccc2C)c2cc(C)ccc2O1 (centres undefined)	-36.6% (inactive)
CCCNC(=O)c1ccc2c(c1)ncn2-c1ccc(C)cc1C	-6.25% (inactive)
Cc1cccc(N2CCN(C(=O)c3ccc(Nc4nc5ccccc5n5nnnc45)cc3)CC2)c1C	9.29% (inactive)
Cn1c(N)c(C(=O)COC(=O)c2ccc3ccccc3c2)c(=O)n(C)c1=O	7.39% (inactive)
CCCCN1CC(c2nc3ccccc3n2CCCCOc2ccc(C)cc2C)CC1=O (centres undefined)	-105% (active)
CC1=C(C)CC(C(=O)NNC(=O)c2csc3c2CCC(C(C)(C)C)C3)C(C(=O)O)C1 (centres undefined)	35% (inactive)
Cc1nc2nc(SCC(=O)N(Cc3ccccc3)C(C)C)nn2c(C)c1Cc1ccccc1Cl	-0.509% (inactive)
Cc1ccc(NC(=O)c2cn3c4c(ccc(Cl)c4c2=O)OC(C)C3)cc1C (centres undefined)	0.532% (inactive)
Cn1cc(S(=O)(=O)N2CCCCCC2)cc1C(=O)N1CCN(c2ccc(F)cc2)CC1	-13.3% (inactive)
COc1cc(OC)c(N(C)C(=O)c2cc3c(=O)oc4ccccc4c3s2)cc1Cl	-8.12% (inactive)
Cc1ccc2cccc(NC(=O)c3ccc(OC(C)C)cc3)c2n1	9.69% (inactive)
C=C(C)CSc1nc(N)c2c3c(sc2n1)CCC3	31.9% (inactive)

SMILES	activity change, negative = inhibition
CC(C)Nc1nc(NCCOc2ccccc2Cl)c2sccc2n1	-35.9% (inactive)
CCc1ccc(CCC(=O)Nc2ccc(S(N)(=O)=O)cc2)o1	-16.8% (inactive)
O=C(O)c1ccc(Cn2cnc3c(=S)nc[nH]c32)cc1	1.65% (inactive)
Cc1ccc(CCNC(=O)c2ccc(CNS(=O)(=O)c3ccc(C)cc3)cc2)cc1	-11.4% (inactive)
CCc1ccccc1NC(=O)CSc1nc(C)c(C(=O)Nc2ccccc2)c(-c2ccc(Cl)cc2)c1C#N	-35.3% (inactive)
Cc1cccc(CN2CCN(C3CN(Cc4cn(Cc5ccccc5F)nn4)S(=O)(=O)C3)CC2)c1 (centres undefined)	-0.715% (inactive)
COc1ccccc1N1CCN(c2ccc(=O)n(CC(=O)NCc3ccc(OC(C)C)cc3)n2)CC1	13.7% (inactive)
Oc1c(C(c2ccccc2Cl)N2CCOCC2)sc2nc(-c3ccco3)nn12 (centres undefined)	-16.1% (inactive)
COCCN1C2=C(COC(C)(C)C2)C(=S)NC1c1ccccc1 (centres undefined)	5.54% (inactive)
NC(=O)c1ccc(NC(=O)COC(=O)C(Cc2ccccc2)NC(=O)c2ccccc2)cc1 (centres undefined)	10.9% (inactive)
CCc1nnc2c3ccccc3nc(N3CCN(c4ccc(C)cc4C)CC3)n12	2.29% (inactive)
N#C/C(=C\c1ccc(-c2cccc([N+](=O)[O-])c2)o1)C(=O)NCCN1CCOCC1	-67.8% (active)
O=C(Cn1cc(-c2nnnn2-c2ccc(Cl)cc2)c(=O)c2ccccc21)c1ccccc1	-9.79% (inactive)
CC1CCc2noc(NC(=O)c3ccc([N+](=O)[O-])cc3)c2C1 (centres undefined)	26.6% (inactive)
C/C(N)=C(/C#N)C(=O)COC(=O)C1CCN(C(=O)c2ccc(Cl)cc2)CC1	-65.3% (active)
Cc1nc2ccn(Cc3cccs3)c(=O)c2cc1C(=O)NCc1ccc(Cl)cc1	0.24% (inactive)
COC(=O)c1ccc2nc(-c3ccc(OC)c(OC)c3)c(Cc3ccccc3)n2c1	33.9% (inactive)
Cc1nn(-c2ccccc2)c(C)c1NC(=O)COC(=O)c1cc(Cl)ccc1O	9.57% (inactive)
CC(=O)c1ccc(S(=O)(=O)N2CCC(Oc3ccc(-n4cnnn4)cc3)CC2)cc1	-16.1% (inactive) and 9.96% (inactive)
Cc1cc(OCCCC(=O)NCCN2C(=O)S/C(=C\c3cccnc3)C2=O)ccc1Cl	-21.9% (inactive)
Cc1cc(NC(=O)Cn2nc(C(F)(F)F)c3c2CCCC3)no1	31% (inactive)
CCc1ccc2ncc3c(-c4ccc(C)cc4)nn(CC(=O)NCc4ccccc4)c3c2c1	-6.71% (inactive)
CC1(C(=O)NS(=O)(=O)c2cccs2)CCN1C(=O)Cc1ccc(-c2ccccc2)cc1 (centres undefined)	-1.93% (inactive)
O=C(Cn1c(=O)n(Cc2cccs2)c(=O)c2cccnc21)Nc1ccc(F)cc1	-5.11% (inactive)
COc1ccc(OC)c(Cc2cnc3nc(N)nc(N)c3c2C)c1	-98.1% (active)
CCC(=O)N1CCc2cc(S(=O)(=O)NC(CC(C)C)C(=O)NCCc3cccc(C)c3)ccc21 (centres undefined)	-11.4% (inactive)
Cc1c(Cl)cccc1NC(=O)c1noc2c1CCCC2	-4.84% (inactive)
